“And” between values parts separate entries of the source, which are not always exact repeats. Identical values can stand only once. Compounds without any hit were thinned out: in the full panel of roughly 83,000, 20% have a hit.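 Values shown are percent growth following 48 h exposure of cells in 96-well plates to a single concentration of compound; below 10 was considered active.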 Unmarked numbers belong to inactive results. The source made the active and inactive calls.
Each molecule was assayed on MDA-MB-468 breast (assay: NCI-60 one-dose screen, 48 h (100 = growth as untreated, 0 = no growth, -100 = all killed)). Settings: 10 µM unless noted.

Row | SMILES | growth
1 | CC(C)(C)c1ccc(N2CSC(=S)N(c3ccc(C(C)(C)C)cc3)C2)cc1 | 111%
2 | Cn1cnc2c(N3CCN(C(=O)OCc4ccc5c(Cl)cc(Cl)c(O)c5n4)CC3)nc(Cl)nc21 | 72.5%
3 | C=C1C(=O)O[C@H]2[C@H]1CC/C(CNC(=O)/C=C/c1ccccc1F)=C\CC[C@@]1(C)O[C@@H]21 | -45.5% (active)
4 | COc1ccc(Nc2ncc(I)c(NCCCNC(=O)C3CCC3)n2)cc1 | -14.9% (active)
5 | CNCCCNc1nc2ccccc2c2c(=O)c3cc(OC)ccc3sc12 | 24.8%
6 | O=C(c1ccc(F)cc1)C1CCN(CCn2c(=O)[nH]c3ccccc3c2=O)CC1 | 104%
7 | CC1=CC(=O)N(c2cccc3c(N4C(=O)C=C(C)C4=O)cccc23)C1=O | 23.6%
8 | COc1ccc(/C=C/C(=O)Nc2ccc(-c3nc4ccc(OC)cc4s3)cc2)cc1 | 67.2%
9 | COC(=O)/C(CCC=C(C)C)=C1\[C@@H](OC(C)=O)C[C@@]2(C)[C@H]1CC(=O)[C@H]1[C@@]3(C)CCC(N4CCCC4)[C@@H](C)[C@@H]3CC[C@@]12C (stereo partly drawn) | 99.7%
10 | CCOC(=O)Nc1ccc(-c2nc(-c3cccc(OCCN4CCOCC4)c3)c(-c3ccnc(Br)c3)[nH]2)cc1 | 33.9%
11 | CN1CCN(CCCn2c(=O)c3sc4ncccc4c3n3nnc(-c4ccccc4)c23)CC1 | -62% (active)
12 | COc1cccc(C2C(C#N)=C(N)Oc3c2ccc2ccccc32)c1 (stereo not drawn) | 11.6%
13 | C#CCNCCN1C(=O)c2ccc3c4c(ccc(c24)C1=O)C(=O)N(CCNCC#C)C3=O | 17.1%
14 | CCO/C=N/C1=C(C#N)C(c2ccc(OC)cc2)c2c(c3ccccc3n(C)c2=O)O1 (stereo not drawn) | 105%
15 | COc1ccc(S(=O)(=O)n2cc(C(=O)C(=O)Nc3ccncc3)c3ccccc32)cc1F | 17.9%
16 | Cc1ccc(C)c2c1CCC2C(C)C (stereo not drawn) | 106%
17 | Cn1cc(-c2nonc2-c2c[nH]c3ccccc23)c2ccccc21 | -4.56% (active)
18 | COc1cc(/C=C/c2cc(/C=C/c3ccc(O)c(OC)c3)n(C(=O)Nc3ccc(Cl)cc3)n2)ccc1O | -26.4% (active)
19 | CC1(C)CC(=O)C2=C(C1)C(c1ccc(Cl)cc1)n1ncc(C#N)c1N2 (stereo not drawn) | 105%
20 | COc1ccc2oc(=O)cc(-c3nc4ccc(N)cc4[nH]3)c2c1 | 83.9%
21 | Cc1ccc(=O)[nH]n1 | 103% and 104%
22 | COc1cc2c(cc1OC)-c1ccc3cc4c(cc3c1N(CCN1CCCC1)C2)OCO4 | -5.22% (active)
23 | COC(=O)/C=C1/SC(=NCc2ccccc2)N(CCc2c[nH]c3ccccc23)C1=O | 81.1%
24 | COc1cc(C2C=C(c3ccc(Cl)cc3)N=C3SC(C)=CN32)cc(OC)c1OC (stereo not drawn) | 80.2%
25 | COc1ccc(Cc2nc(C#N)c(N3CCN(c4ccc(F)cc4)CC3)o2)cc1 | 78%
26 | CC1(C)C=Cc2cc(/C(N)=N/C(N)=N/c3nc4ccccc4s3)ccc2O1 | 74.1%
27 | C/C(=C\c1cc(Cl)ccc1OCC(=O)O)[N+](=O)[O-] | 112%
28 | CCOC(=O)C1=C(N)Oc2c(sc3c(C)cccc23)C1c1ccc(F)cc1 (stereo not drawn) | 6.58% (active)

Reference: PubChem BioAssay (NCI)
